# Experimental data: paper PMC7862700, “An all-to-all approach to the identification of sequence-specific readers for epigenetic DNA modifications on cytosine”
# Columns and labels:
# Test in all cases: DAPPL (digital affinity profiling via proximity ligation, sequencing); 10 mM Tris-HCl pH 7.5, 50 mM NaCl, 1 mM DTT, 4% glycerol, room temperature, 30 min; GST-TFs on glutathione beads, 16-mer random dsDNA library, 0.1% formaldehyde crosslink after washing; high values mean tight binding
# [1] = biological target: T1, FLI1 (Homo sapiens, UniProt Q01543 1-452); settings: protein: recombinant; tags: N-terminal GST; dsDNA, one strand shown
# T1 sequence: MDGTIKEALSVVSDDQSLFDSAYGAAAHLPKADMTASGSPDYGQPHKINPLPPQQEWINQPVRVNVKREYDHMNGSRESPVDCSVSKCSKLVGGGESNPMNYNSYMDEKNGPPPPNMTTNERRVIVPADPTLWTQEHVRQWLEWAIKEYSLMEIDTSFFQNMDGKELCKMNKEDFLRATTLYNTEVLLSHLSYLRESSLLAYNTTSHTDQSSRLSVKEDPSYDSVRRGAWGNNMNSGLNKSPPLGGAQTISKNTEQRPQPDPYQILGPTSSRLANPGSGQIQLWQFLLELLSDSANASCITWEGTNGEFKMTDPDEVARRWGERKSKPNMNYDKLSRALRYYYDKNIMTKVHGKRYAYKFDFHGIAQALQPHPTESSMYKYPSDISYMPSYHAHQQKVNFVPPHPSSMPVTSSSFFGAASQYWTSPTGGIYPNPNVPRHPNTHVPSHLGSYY
# Summary of the method: (§1)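 Human transcription factors were made in yeast as GST fusions, captured on glutathione beads and barcoded with DNA. With a tag-only sample included, the pool was incubated with 200 nmole of a random double-stranded 16-mer DNA library in Tris/NaCl/DTT/glycerol buffer at room temperature for 30 min, then crosslinked with 0.1% formaldehyde after washing, ligated by proximity, amplified and sequenced. For binding signal, each hexamer's read frequency for a factor is divided by its frequency for the tag-only sample.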
# [2] = biological target: T2, ELK1 (Homo sapiens, UniProt P19419 1-428); settings: protein: recombinant; tags: N-terminal GST; dsDNA, one strand shown
# T2 sequence: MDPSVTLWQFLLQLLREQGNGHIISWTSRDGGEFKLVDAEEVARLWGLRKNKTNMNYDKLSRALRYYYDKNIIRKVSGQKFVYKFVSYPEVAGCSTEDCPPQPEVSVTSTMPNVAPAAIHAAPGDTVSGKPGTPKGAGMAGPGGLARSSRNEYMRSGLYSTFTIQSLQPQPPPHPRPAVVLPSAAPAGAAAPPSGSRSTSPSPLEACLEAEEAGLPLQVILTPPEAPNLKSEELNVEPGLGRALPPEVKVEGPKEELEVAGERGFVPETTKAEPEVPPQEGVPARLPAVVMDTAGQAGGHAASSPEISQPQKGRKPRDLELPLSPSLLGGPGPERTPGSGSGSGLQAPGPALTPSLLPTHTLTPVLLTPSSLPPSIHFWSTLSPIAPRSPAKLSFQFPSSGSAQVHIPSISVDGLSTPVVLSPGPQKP
# Summary of the method: as §1
# [3] = biological target: T3, GABPA (Homo sapiens, UniProt Q06546 1-454); settings: protein: recombinant; tags: N-terminal GST; dsDNA, one strand shown
# T3 sequence: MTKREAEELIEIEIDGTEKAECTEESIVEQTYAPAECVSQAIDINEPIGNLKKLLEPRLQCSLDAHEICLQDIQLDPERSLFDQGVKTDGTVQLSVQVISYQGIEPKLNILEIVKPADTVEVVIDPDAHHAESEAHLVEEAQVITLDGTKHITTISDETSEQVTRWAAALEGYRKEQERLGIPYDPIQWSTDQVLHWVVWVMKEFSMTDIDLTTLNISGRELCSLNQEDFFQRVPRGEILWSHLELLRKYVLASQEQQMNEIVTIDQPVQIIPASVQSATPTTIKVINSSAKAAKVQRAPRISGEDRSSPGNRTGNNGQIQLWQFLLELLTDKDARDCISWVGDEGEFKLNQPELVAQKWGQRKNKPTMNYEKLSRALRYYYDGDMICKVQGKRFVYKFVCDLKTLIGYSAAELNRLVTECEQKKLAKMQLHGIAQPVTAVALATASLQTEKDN
# Summary of the method: as §1
# [4] = biological target: T4, ERG (Homo sapiens, UniProt P11308 1-479); settings: protein: recombinant; tags: N-terminal GST; dsDNA, one strand shown
# T4 sequence: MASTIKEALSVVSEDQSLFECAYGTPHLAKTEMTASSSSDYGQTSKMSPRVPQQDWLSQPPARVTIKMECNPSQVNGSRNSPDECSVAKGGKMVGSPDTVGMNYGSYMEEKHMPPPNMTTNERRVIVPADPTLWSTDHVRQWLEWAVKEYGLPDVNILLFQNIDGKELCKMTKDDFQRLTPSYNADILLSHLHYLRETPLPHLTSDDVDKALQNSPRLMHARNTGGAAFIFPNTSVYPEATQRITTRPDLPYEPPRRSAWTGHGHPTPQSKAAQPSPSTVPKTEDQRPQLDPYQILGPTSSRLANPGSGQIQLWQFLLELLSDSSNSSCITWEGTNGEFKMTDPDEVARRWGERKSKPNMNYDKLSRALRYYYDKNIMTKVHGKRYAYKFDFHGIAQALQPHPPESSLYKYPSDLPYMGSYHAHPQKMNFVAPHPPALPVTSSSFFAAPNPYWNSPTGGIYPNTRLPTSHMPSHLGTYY
# Summary of the method: as §1
# [5] = biological target: ELF1 (Homo sapiens, UniProt P32519 1-619); settings: protein: recombinant; tags: N-terminal GST; dsDNA, one strand shown
# Summary of the method: as §1
# [6] = biological target: T5, EHF (Homo sapiens, UniProt Q9NZC4 1-300); settings: protein: recombinant; tags: N-terminal GST; dsDNA, one strand shown
# T5 sequence: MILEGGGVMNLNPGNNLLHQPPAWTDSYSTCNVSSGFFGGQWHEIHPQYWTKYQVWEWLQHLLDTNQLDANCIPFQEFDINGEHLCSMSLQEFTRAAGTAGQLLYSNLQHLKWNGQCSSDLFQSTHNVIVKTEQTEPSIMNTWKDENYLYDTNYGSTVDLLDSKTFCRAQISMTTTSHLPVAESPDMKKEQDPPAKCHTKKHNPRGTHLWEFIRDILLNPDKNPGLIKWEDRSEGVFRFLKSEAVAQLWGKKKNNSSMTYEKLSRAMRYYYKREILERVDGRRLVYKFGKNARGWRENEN
# Summary of the method: as §1
# [7] = biological target: SPI1 (Homo sapiens, UniProt P17947 1-270); settings: protein: recombinant; tags: N-terminal GST; dsDNA, one strand shown
# Summary of the method: as §1
# [8] = biological target: SPIB (Homo sapiens, UniProt Q01892 1-262); settings: protein: recombinant; tags: N-terminal GST; dsDNA, one strand shown
# Summary of the method: as §1
# [9] = biological target: T6, ELK3 (Homo sapiens, UniProt P41970 1-407); settings: protein: recombinant; tags: N-terminal GST; dsDNA, one strand shown
# T6 sequence: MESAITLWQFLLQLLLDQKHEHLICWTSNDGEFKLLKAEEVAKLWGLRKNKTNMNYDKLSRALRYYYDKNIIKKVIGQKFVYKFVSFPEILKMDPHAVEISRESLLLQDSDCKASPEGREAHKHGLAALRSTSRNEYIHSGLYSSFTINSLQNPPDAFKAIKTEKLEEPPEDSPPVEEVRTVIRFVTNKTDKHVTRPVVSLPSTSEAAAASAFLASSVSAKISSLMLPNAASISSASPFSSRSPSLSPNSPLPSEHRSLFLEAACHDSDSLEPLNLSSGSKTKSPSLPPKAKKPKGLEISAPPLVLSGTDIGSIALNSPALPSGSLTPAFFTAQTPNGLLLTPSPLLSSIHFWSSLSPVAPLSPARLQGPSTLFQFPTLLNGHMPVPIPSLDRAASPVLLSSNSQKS
# Summary of the method: as §1
# [10] = biological target: T7, FEV (Homo sapiens, UniProt Q99581 1-238); settings: protein: recombinant; tags: N-terminal GST; dsDNA, one strand shown
# T7 sequence: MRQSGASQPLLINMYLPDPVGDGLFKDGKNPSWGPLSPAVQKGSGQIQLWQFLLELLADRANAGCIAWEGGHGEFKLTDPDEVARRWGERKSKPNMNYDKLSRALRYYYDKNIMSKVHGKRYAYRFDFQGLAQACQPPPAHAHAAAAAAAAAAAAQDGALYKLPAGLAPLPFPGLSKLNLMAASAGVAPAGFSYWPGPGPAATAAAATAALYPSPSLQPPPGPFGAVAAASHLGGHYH
# Summary of the method: as §1
# [11] = biological target: ETV5 (Homo sapiens, UniProt P41161 1-510); settings: protein: recombinant; tags: N-terminal GST; dsDNA, one strand shown
# Summary of the method: as §1
# [12] = biological target: HSF1 (Homo sapiens, UniProt Q00613 1-529); settings: protein: recombinant; tags: N-terminal GST; chain copies: 3; dsDNA, one strand shown
# Summary of the method: as §1
# [13] = biological target: T8, SPIC (Homo sapiens, UniProt Q8N5J4 1-248); settings: protein: recombinant; tags: N-terminal GST; dsDNA, one strand shown
# T8 sequence: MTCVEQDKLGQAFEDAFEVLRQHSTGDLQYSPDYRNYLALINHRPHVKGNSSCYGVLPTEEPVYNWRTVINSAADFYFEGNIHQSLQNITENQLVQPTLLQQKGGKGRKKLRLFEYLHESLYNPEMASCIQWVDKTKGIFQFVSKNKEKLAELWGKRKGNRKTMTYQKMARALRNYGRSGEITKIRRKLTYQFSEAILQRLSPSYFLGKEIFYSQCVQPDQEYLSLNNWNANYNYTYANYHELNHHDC
# Summary of the method: as §1
# [14] = biological target: ELF4 (Homo sapiens, UniProt Q99607 1-663); settings: protein: recombinant; tags: N-terminal GST; dsDNA, one strand shown
# Summary of the method: as §1
# [15] = biological target: T9, ELK4 (Homo sapiens, UniProt P28324-2 1-405); settings: protein: recombinant; tags: N-terminal GST; dsDNA, one strand shown
# T9 sequence: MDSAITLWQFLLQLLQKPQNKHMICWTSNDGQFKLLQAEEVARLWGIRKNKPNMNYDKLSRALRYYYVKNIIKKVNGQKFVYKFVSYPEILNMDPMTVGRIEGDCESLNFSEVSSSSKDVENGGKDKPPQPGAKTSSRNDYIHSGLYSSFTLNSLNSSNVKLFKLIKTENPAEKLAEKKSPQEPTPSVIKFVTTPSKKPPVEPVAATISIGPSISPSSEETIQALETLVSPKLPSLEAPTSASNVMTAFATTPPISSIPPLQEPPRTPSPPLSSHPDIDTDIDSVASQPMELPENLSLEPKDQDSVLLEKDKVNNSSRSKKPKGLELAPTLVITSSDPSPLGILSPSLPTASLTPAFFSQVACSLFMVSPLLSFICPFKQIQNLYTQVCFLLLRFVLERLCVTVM
# Summary of the method: as §1
# [16] = biological target: T10, ETV2 (Homo sapiens, UniProt O00321 1-342); settings: protein: recombinant; tags: N-terminal GST; dsDNA, one strand shown
# T10 sequence: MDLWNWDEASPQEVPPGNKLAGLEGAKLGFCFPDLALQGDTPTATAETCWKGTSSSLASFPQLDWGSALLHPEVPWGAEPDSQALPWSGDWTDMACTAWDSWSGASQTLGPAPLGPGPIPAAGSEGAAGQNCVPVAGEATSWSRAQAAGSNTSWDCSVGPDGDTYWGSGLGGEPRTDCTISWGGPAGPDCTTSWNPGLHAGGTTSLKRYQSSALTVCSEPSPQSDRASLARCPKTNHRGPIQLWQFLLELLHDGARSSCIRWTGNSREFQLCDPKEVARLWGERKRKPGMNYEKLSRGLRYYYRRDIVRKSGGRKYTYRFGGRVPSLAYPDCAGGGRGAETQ
# Summary of the method: as §1
# [17] = biological target: T11, ELF3 (Homo sapiens, UniProt P78545 1-371); settings: protein: recombinant; tags: N-terminal GST; dsDNA, one strand shown
# T11 sequence: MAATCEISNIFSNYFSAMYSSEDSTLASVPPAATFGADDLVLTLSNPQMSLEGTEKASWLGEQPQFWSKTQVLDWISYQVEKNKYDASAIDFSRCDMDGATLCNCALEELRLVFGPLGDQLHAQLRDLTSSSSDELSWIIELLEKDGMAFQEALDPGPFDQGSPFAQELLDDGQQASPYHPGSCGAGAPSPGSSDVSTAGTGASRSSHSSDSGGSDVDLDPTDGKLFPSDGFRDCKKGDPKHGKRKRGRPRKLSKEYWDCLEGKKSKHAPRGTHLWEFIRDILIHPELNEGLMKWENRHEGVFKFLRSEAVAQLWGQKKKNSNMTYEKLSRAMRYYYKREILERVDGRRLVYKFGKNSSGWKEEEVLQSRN
# Summary of the method: as §1
# [18] = biological target: CRX (Homo sapiens, UniProt O43186 1-299); settings: protein: recombinant; tags: N-terminal GST; dsDNA, one strand shown
# Summary of the method: as §1
# [19] = biological target: ETV1 (Homo sapiens, UniProt P50549 1-477); settings: protein: recombinant; tags: N-terminal GST; dsDNA, one strand shown
# Summary of the method: as §1
# ETV5, sequence (P41161 whole entry): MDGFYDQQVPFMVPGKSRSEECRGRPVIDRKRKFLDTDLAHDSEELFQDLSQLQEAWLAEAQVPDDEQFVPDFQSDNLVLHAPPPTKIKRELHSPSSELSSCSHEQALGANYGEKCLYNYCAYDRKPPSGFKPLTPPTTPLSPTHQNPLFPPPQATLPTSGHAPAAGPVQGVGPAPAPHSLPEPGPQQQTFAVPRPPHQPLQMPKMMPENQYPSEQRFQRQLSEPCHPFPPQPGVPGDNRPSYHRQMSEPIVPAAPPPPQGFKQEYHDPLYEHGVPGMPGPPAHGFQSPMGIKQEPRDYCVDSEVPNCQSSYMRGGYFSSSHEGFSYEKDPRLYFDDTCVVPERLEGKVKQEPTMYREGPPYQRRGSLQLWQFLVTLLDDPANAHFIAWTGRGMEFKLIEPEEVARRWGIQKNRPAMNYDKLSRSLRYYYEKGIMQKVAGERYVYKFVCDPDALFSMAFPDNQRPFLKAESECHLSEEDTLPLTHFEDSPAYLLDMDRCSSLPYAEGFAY
# CRX, sequence (O43186 whole entry): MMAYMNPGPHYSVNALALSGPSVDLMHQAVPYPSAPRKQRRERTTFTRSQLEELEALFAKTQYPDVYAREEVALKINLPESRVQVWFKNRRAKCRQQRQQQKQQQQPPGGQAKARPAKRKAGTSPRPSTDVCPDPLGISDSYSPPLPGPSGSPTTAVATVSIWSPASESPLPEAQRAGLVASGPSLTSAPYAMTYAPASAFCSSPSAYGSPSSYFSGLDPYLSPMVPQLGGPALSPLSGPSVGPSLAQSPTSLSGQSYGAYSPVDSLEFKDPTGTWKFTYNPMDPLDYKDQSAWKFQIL
# ELF4, sequence (Q99607 whole entry): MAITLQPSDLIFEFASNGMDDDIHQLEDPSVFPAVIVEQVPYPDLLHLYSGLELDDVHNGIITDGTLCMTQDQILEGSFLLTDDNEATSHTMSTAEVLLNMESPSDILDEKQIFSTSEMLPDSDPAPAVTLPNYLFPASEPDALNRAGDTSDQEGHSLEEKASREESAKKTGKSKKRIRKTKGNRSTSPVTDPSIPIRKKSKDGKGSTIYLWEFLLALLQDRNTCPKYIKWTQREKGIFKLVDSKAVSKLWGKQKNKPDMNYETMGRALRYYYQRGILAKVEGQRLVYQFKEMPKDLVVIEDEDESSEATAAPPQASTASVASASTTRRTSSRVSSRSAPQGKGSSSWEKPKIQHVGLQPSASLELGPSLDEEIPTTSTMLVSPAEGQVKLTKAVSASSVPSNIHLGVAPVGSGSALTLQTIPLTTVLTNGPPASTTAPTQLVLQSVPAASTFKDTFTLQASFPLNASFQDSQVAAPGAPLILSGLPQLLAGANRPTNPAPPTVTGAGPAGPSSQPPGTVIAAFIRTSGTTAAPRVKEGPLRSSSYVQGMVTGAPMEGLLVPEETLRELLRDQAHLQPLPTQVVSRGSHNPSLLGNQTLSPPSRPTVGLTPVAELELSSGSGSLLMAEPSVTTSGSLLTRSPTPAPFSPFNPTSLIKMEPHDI
# HSF1, sequence (Q00613 whole entry): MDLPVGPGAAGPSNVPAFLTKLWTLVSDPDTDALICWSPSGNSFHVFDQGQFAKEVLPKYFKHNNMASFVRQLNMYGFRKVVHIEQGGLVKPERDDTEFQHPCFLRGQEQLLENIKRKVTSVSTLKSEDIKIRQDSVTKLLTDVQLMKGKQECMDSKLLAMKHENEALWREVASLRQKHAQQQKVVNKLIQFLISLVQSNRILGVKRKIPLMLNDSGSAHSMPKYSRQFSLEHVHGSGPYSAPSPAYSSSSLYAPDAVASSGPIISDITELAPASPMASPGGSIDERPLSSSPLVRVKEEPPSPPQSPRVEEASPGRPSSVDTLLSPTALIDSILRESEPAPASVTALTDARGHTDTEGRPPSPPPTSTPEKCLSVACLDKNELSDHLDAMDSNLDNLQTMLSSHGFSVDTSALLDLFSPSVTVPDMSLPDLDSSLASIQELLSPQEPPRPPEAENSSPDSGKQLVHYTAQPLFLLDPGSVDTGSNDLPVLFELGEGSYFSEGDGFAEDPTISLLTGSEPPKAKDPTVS
# ELF1, sequence (P32519 whole entry): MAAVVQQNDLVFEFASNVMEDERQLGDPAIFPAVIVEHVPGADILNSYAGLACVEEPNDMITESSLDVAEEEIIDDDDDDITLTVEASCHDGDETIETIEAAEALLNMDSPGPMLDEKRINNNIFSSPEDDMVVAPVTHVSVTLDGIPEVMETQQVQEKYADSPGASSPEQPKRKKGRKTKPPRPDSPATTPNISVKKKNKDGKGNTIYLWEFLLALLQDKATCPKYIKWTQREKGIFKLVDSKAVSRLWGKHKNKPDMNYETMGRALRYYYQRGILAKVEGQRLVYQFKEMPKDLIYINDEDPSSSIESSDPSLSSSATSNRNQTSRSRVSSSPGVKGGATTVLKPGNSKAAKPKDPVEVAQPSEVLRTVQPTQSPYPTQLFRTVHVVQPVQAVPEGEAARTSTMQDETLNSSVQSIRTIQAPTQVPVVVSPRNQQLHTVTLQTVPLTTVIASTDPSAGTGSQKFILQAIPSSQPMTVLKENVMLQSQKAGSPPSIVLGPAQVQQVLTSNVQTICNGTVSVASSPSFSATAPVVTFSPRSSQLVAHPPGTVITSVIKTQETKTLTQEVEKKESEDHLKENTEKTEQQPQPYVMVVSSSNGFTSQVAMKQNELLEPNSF
# ETV1, sequence (P50549 whole entry): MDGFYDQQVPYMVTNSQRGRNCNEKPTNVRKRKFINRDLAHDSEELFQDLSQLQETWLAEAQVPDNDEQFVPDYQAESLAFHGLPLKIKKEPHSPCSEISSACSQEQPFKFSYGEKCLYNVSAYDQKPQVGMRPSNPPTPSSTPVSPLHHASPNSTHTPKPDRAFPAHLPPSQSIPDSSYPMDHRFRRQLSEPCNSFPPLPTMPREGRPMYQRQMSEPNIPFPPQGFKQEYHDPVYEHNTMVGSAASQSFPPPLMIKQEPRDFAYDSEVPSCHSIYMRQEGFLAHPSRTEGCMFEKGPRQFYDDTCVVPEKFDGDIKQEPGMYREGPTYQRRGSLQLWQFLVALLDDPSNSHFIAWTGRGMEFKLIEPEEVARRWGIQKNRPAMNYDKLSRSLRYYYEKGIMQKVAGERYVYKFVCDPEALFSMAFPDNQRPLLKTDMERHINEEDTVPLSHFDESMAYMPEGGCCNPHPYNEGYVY
# SPIB, sequence (Q01892 whole entry): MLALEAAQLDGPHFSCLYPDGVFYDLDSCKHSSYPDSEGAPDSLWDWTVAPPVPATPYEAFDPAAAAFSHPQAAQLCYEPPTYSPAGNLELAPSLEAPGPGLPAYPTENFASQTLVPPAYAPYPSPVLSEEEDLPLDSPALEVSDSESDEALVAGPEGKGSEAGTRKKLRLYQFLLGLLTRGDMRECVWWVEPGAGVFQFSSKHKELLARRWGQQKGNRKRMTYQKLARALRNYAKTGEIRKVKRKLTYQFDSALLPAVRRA
sequence,measurement,setting,value
AATTAC,binding signal,[1],"1.24 fold enrichment (6-mer frequency, TF over GST control)"
same,binding signal,[2],"1.19 fold enrichment (6-mer frequency, TF over GST control)"
same,binding signal,[3],"1.26 fold enrichment (6-mer frequency, TF over GST control)"
same,binding signal,[4],"1.25 fold enrichment (6-mer frequency, TF over GST control)"
same,binding signal,[5],"1.26 fold enrichment (6-mer frequency, TF over GST control)"
same,binding signal,[6],"1.33 fold enrichment (6-mer frequency, TF over GST control)"
same,binding signal,[7],"1.35 fold enrichment (6-mer frequency, TF over GST control)"
same,binding signal,[8],"1.35 fold enrichment (6-mer frequency, TF over GST control)"
same,binding signal,[9],"1.24 fold enrichment (6-mer frequency, TF over GST control)"
same,binding signal,[10],"1.25 fold enrichment (6-mer frequency, TF over GST control)"
same,binding signal,[11],"1.28 fold enrichment (6-mer frequency, TF over GST control)"
same,binding signal,[12],"1.43 fold enrichment (6-mer frequency, TF over GST control)"
same,binding signal,[13],"1.33 fold enrichment (6-mer frequency, TF over GST control)"
same,binding signal,[14],"1.24 fold enrichment (6-mer frequency, TF over GST control)"
same,binding signal,[15],"1.27 fold enrichment (6-mer frequency, TF over GST control)"
same,binding signal,[16],"1.38 fold enrichment (6-mer frequency, TF over GST control)"
same,binding signal,[17],"1.36 fold enrichment (6-mer frequency, TF over GST control)"
same,binding signal,[18],"1.74 fold enrichment (6-mer frequency, TF over GST control)"
same,binding signal,[19],"1.34 fold enrichment (6-mer frequency, TF over GST control)"
